Results: PubChem BioAssay (EPA / NIEHS)
Active and inactive are the calls of the source. The calls were made as follows: active = hit-call score of the fitted dose curve at least 0.9, where 1 is the maximum; inactive = score below 0.9.

Biological target: Retinoic acid receptor alpha (Homo sapiens) (UniProt P10276)
Test: ATG_DR5_RAR_CIS: Attagene CIS-FACTORIAL HepG2 Assay for human Retinoic Acid Receptor Alpha (RARE), DR5 submotif (AID 2282934);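 as to AC50: reporter responds to endogenous RAR alpha beta and gamma in HepG2 not RARA alone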
Conditions: HepG2 Attagene cis-factorial RARE DR5 reporter, mRNA; actives raise or lower the signal
Procedure: ATG_CIS is a cell-based, multiplexed-readout assay that uses HepG2, a human liver cell line, with measurements taken at 24 hours after chemical dosing in a 24-well plate.ATG_DR5_RAR_CIS is one of 52 assay component(s) measured or calculated from the ATG_CIS assay. It is designed to make measurements of mRNA induction, a form of inducible reporter, as detected with fluorescence intensity signals by Reverse transcription polymerase chain reaction (RT-PCR) and Capillary electrophoresis technology.Data from the assay component ATG_DR5_RAR_CIS was analyzed into 1 assay endpoint. This assay endpoint, ATG_DR5_CIS, was analyzed with bidirectional fitting relative to DMSO as the negative control and baseline of activity. Using a type of inducible reporter, measures of mRNA for gain or loss-of-signal activity can be used to understand the reporter gene at the transcription factor-level as they relate to the gene RARA and RARB and RARG. Furthermore, this assay endpoint can be referred to as a primary readout, because this assay has produced multiple assay endpoints where this one serves a reporter gene function. To generalize the intended target to other relatable targets, this assay endpoint is annotated to the nuclear receptor intended target family, where the subfamily is non-steroidal.
Human liver HepG2 cells are transiently transfected with multiple reporter transcription units (MRTUs) in 6-well plates using FuGene 6 reagent (Roche; 3 ml FuGene/1 mg DNA). The MRTU constructs are regulated by a cis-regulating element (promoter). […] A major difference between the CIS and TRANS system is that in CIS activities of endogenous TFs are measured, whereas the TRANS assay evaluates changes in activities of exogenous, chimeric NR-Gal4 proteins. […] At the end of 24 hour incubation, total RNA was isolated using TriZol reagent (Invitrogen). The isolated RNA is then reverse-transcribed using oligo(dT) primer and Mo-MLV reverse transcriptase (Invitrogen) with DNAse I (Ambion) treatment for 30 min. The one-tenth of the produced cDNA was amplified by PCR using Taq DNA polymerase (Invitrogen) and two reporter sequence-specific primers. The PCR products were fluorescently labeled by primer extension with 6-arboxyfluorescein (6-FAM) 5'-labeled reporter sequence-specific primer (2 min at 95 C, 20 s at 68 C and 10 min at 72 C) and these products were digested with 5U of HpaI (New England Biolabs) for 2h at 37 C. The fragments were purified using Qiaquick PCR columns (Qiagen), analyzed on an ABI 3130xL genetic analyzer (Applied Biosystems) with peak positions identified by using a set of X-rhodamine (ROX)-labeled MapMarker1000 molecular weight standards (BioVentures). The raw capillary electrophoresis data was processed using Attagraph software (Attagene).

Chain of Retinoic acid receptor alpha (Homo sapiens) (P10276 whole entry, looked up): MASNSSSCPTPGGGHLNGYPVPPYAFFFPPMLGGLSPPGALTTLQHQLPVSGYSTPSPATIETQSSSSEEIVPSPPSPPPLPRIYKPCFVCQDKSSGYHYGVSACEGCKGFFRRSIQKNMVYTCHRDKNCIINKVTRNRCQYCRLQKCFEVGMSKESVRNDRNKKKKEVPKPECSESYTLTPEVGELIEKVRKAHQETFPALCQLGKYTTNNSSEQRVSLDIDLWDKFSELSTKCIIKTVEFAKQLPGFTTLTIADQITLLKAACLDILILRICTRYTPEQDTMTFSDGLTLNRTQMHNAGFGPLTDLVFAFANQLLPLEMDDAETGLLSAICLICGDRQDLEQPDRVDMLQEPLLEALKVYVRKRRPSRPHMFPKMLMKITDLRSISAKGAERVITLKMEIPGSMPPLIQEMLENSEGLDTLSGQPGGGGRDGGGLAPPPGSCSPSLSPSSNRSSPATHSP

outcome, inactive:
CS(=O)(=O)c1ccc(Cl)cc1, CCCCCCCCCCCCCCCC(=O)OC/C=C(C)/C=C/C=C(C)/C=C/C1=C(C)CCCC1(C)C, CC1CC(O)CC(C)(C)C1 (stereo not given), CC(=O)CC(=O)Nc1ccccc1, CCCC(=O)C(CC)Sc1ccoc1C (stereo not given), CC(C)(C)c1ccc(C(=O)O)cc1, C#CC(C)(O)CC(C)C (stereo not given), CC(C)CCCCCCc1ccc(OCCOCCO)cc1, CCCCOC(=O)CCCCCCCC(=O)OCCCC, CCC(C)S (stereo not given), [O-]n1ccccc1=S.[O-]n1ccccc1=S.[Zn+2], CCC1(C)NC(=O)NC1=O (stereo not given), C=CCOC(=O)CCCCCC, Cc1cc(CCC(=O)OCCOCCOCCOC(=O)CCc2cc(C)c(O)c(C(C)(C)C)c2)cc(C(C)(C)C)c1O, CS(=O)(=O)OCCCCOS(C)(=O)=O, COc1ccc(COC(C)=O)cc1, C=Cc1ccc(C)cc1, IC(I)I, O=CN1CCOCC1, CCCCCCOCCOCCO, COC(C)(C)CCCC(C)CC=O (stereo not given), C=CC(=C)CCCC(C)(C)OC(C)=O, O=P(O)(O)O, COS(=O)(=O)O, CCCCCCCCCCCCN1CCCCCC1=O, C1=CC2C3C=CC(C3)C2C1 (stereo not given), CC(C)CC(C)CC(O)CC(C)C (stereo not given), COCCOCCOCCO, COc1cc(C(C)C)ccc1C, CC(=O)NCCO, C=C(C)C(=O)OCCOCCOCCOCCOC(=O)C(=C)C, C=CC(=O)OCCC#N, Nc1ccc(NCCO)c([N+](=O)[O-])c1, C[Si]1(C)O[Si](C)(C)O[Si](C)(C)O1, NC(=S)NNC(N)=S, CCCCCCCCCC(=O)OC, CCOCCOCCOCC, COC(=O)c1ccc(C)cc1C1=NC(C)(C(C)C)C(=O)N1 (stereo not given) (tested in a mixture with another compound)

AC50, active:
BrCc1cccc(Oc2ccccc2)c1 5.96 µM, CCc1cc(C(C)(C)C)c(O)c(C(C)(C)C)c1 5.23 µM
